High-throughput results: PubChem, The Scripps Research Institute Molecular Screening Center
DAX1 inh-1: NR0B1 (DAX1) inhibition; P51843; HEK293 Gal4-DAX1 luciferase reporter, luminescence; inhibition, % at 6.75 µM; 0.99% of 340,000 active; AID 504766;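 active means inhibition above the mean over all tested compounds plus 3 SD, cut at about 4.2% in these data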;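 further: 0% = DAX1-transfected cells with DMSO and 100% = empty-vector control cells with DMSO; inhibition shows as a rise in luminescence from relieved DAX1 repression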
Target sequence (P51843 207-470 limits assumed): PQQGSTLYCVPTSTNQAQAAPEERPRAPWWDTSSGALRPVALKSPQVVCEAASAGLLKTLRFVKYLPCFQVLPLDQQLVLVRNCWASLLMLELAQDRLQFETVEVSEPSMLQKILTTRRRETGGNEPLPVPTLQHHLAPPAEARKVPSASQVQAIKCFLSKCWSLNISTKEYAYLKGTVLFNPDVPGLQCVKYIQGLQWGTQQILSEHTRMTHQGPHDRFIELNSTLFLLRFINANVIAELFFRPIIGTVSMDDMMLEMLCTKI
hgDAF12 agonist: agonists of H. glycines DAF-12 nuclear receptor | 1.8% of 370,000 active | HEK293 GAL4-hgDAF12 UAS-luciferase reporter, agonist luminescence; normalized to butyrate control | activation, % at 6.8 µM | AID 687014;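 active means activation above a cutoff set at the mean of all screened compounds plus 3 SD, cut at about 10% in these data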;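 further: 0% = DMSO wells and 100% = sodium butyrate wells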
hcDAF-12 act: activates DAF-12 receptor from parasite H. contortus; 1.4% of 370,000 active; activation, % at 6.8 µM; AID 652067; HEK293 hcDAF-12 lit1-tk-luc reporter, luminescence; 0% DMSO, 100% Δ7-dafachronic acid;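 active means activation above the mean of all tested compounds plus 3 SD, cut at about 5.5% in these data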;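 further: 100% = response to 3 µM Δ7-dafachronic acid high control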
DAX1 inh-2: DAX1 (NR0B1) inhibition, primary screen | HEK293T StAR-luciferase reporter, SF-1/DAX-1 repression relief | inhibition, % at 6.8 µM | 1.1% of 370,000 active;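 active means inhibition above the mean over all tested compounds plus 3 SD, cut at about 3.6% in these data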;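 further: 0% = DAX-1 cells with DMSO and 100% = cells lacking DAX-1 with DMSO; higher inhibition means more luminescence from relief of DAX-1 repression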
SMARCA2 act: SMARCA2 function activation, primary screen | activation, % at 9.1 µM | 1% of 370,000 active | AID 652017 | MG213 cells, MMTV-luciferase reporter, dexamethasone, overnight; in the data active means activation above about 7.8%;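 further: 0% = vehicle wells and 100% = reference activator wells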
ssDAF-12 act: activates DAF-12 receptor from parasite S. stercoralis; HEK293 ssDAF-12/GRIP1 lit1-tk-luc reporter, luminescence; % of 3 µM dafachronic acid response; activation, % at 6.8 µM; 1% of 370,000 active; AID 652126;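 active means activation above the mean over all tested compounds plus 3 SD, cut at about 0.9% in these data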;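 further: 0% = DMSO-only wells and 100% = 3 µM delta7-dafachronic acid wells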
* hit, by the source's call; / = no result shown. Compounds with a hit are over-represented: about 4.8% of the library has one in this group of screens.

SMILES	DAX1 inh-1	hgDAF12 agonist	hcDAF-12 act	DAX1 inh-2	SMARCA2 act	ssDAF-12 act
O=C(Nc1ccc2c(c1)OCCO2)c1ccccn1	-5.4	5.8	2.9	4.4*	0.6	-0.4
O=C(c1ccc2nc(Cc3cccc(Cl)c3)oc2c1)N1CCOCC1	0.8	5.0	6.0*	3.9*	6.8	-0.6
O=C(O)c1ccc(-c2ccccc2Cl)o1	1.9	-2.8	-1.3	-0.7	0.7	-0.9
Cc1[nH]c2ccccc2c1CC(=O)Nc1ccc(Nc2cccnc2)c(Br)c1	/	2.4	1.8	-2.3	-3.0	0.5
COc1cc(-c2cnc3c(NC=O)cc(-c4ccccc4Cl)cn23)cc(OC)c1OC	/	-7.6	0.8	4.2*	3.9	-0.5
COC(=O)c1ccc2c(c1)SC1=C(CCCC1=O)N2	-0.9	-1.8	-1.2	-2.1	3.9	-1.1
C=C(C)CSc1nc2nc(C)c(Br)cc2[nH]1	6.0*	4.9	-0.2	1.5	4.9	-1.7
N#C/C(=C\c1ccc(N2CCOCC2)o1)C(=O)NCC1CCCO1 (stereo not drawn)	-0.8	1.5	-1.7	0.4	0.6	12.4*
CC(C)(C)OC(=O)N1CCN(C(=O)c2[nH]cnc2C(=O)Nc2cccc(Cl)c2)CC1	5.9*	3.8	0.2	-0.3	0.0	-1.4
Cn1cccc1Cc1nnc(SCC(=O)N2CCOCC2)n1-c1ccc(F)cc1	4.2*	0.3	-2.5	-1.0	-2.5	-0.6
O=C(Nc1ccccc1OC(=O)c1ccccc1)c1ccccc1	1.8	6.0	2.4	0.7	1.7	-0.2
CN1CCSc2ccc(C(=O)NCc3ccccc3)cc21	-0.9	4.5	-0.7	0.3	0.2	-1.1
CC1(C)CC2(OC2c2ccccc2[N+](=O)[O-])C(=O)c2ccccc21 (stereo not drawn)	-0.3	2.4	-1.8	1.0	1.1	-0.9
CC(NC(=O)C(=O)N/N=C/c1ccccc1)c1ccccc1 (stereo not drawn)	0.2	0.3	0.2	0.3	-0.5	-1.5
CC(Sc1ccccn1)C(=O)NC1CCCC1 (stereo not drawn)	-0.6	5.4	0.0	4.4*	-1.7	-0.7
CC(C)CCN1CCC(CN2C(=O)C(=O)NC[C@@H]2CC(C)C)CC1	/	1.1	-1.0	-1.3	-0.7	-1.0
COc1cc(C(=O)NC(=S)NCc2ccncc2)cc(OC)c1OC	1.1	-1.4	1.3	-1.6	0.3	-1.7
CCCC1CCc2c(sc(N)c2C(N)=O)C1 (stereo not drawn)	-0.4	-3.9	-1.4	-0.7	0.5	-1.3
CC1CCN(Cc2nnnn2CCCC(=O)N(C)C2CCOC2)CC1 (stereo not drawn)	0.0	1.8	-0.7	1.2	-0.9	-1.4
Cc1occc1C(=O)n1nnc2ccccc21	/	-2.0	5.8*	-0.6	-2.9	-1.2
CC(=N/O)/C(C)=N\NC(=O)c1ccccn1	3.9	13.2*	2.9	1.5	4.9	-0.4
C[C@@H]1CN(Cc2nnnn2CC(=O)NCCCn2cccn2)C[C@H](C)O1	0.0	-0.1	-0.1	0.2	7.9*	-0.7
Cc1ccc(/C=C/C(=O)Nc2cccnc2)o1	1.3	1.5	1.0	0.2	-0.7	1.0*
Cc1cccnc1NC(=O)Nc1cccc(F)c1	1.7	10.9*	4.0	2.3	2.9	-0.1
O=C(O)[C@@H]1Cc2ccccc2N1	3.9	-1.8	4.1	-0.6	-3.4	1.0*
SMILES	DAX1 inh-1	hgDAF12 agonist	hcDAF-12 act	DAX1 inh-2	SMARCA2 act	ssDAF-12 act
c1ccc(C2Nc3ccccc3-c3nc4ccccc4n32)cc1 (stereo not drawn)	2.5	10.5*	1.2	1.6	3.7	-0.1
CN(C)/C=N/c1ncn(-c2ncc(C(F)(F)F)cc2Cl)n1	4.4*	7.8	4.3	1.5	1.2	-0.5
Cc1cccc(NC(=S)N/N=C/c2c[nH]c3ccccc23)c1	-1.2	14.3*	0.4	-0.5	-1.9	-0.3
Cc1ccc(C)c(CN2CCC(CNC(=O)Nc3ccc(Cl)cc3)CC2)c1	6.2*	1.1	-1.0	-0.3	0.8	-1.0
CCN(CC)c1ccc(NC(=O)Nc2ccc(C(C)=O)cc2)cc1	-1.8	2.4	0.7	-1.4	-0.6	-1.2
COc1ccc2oc(C(=O)NNC(=O)c3ccc(F)cc3)c(C)c2c1	3.3	3.3	0.6	1.3	-0.5	-0.7
O=C(CNC(=O)c1ccccc1F)NCCc1ccc(Cl)cc1	-1.1	-0.2	-0.2	-0.1	-1.1	-0.8
CCN(CC)CC(=O)Nc1ccc(-c2nc3cc(NC(=O)CN(CC)CC)ccc3o2)cc1	0.7	6.1	0.6	-1.3	0.2	1.0*
CCN1C(=O)/C(=C2\SC(=S)N(NC(=O)c3cccnc3)C2=O)c2ccccc21	-0.1	-1.4	0.3	-0.3	-0.2	-0.7
O=C(c1cccc([N+](=O)[O-])c1)c1cc2ccccc2o1	1.1	3.8	-0.1	-0.1	0.3	-1.3
COc1cc(NS(=O)(=O)c2ccc(N/C=C\C(=O)c3ccc(F)cc3)cc2)nc(OC)n1	1.1	3.8	6.4*	2.5	2.4	0.1
CCOCC(=O)Nc1ccc(S(=O)(=O)NCC2CCCO2)cc1 (stereo not drawn)	-0.7	-2.1	-1.7	-0.5	-0.5	-0.6
COc1ccc(/C=C2\SC(N3CCc4ccccc4C3)=NC2=O)cc1	0.3	-1.9	1.2	0.6	-0.6	-0.8
O=C(NNC(=O)c1ccccc1F)c1cccc(-n2cccc2)c1	1.4	4.4	-0.9	3.7*	1.9	-0.9
Cc1nn(-c2ccc(Cl)c(Cl)c2)c(=O)c2ccccc12	0.3	5.3	3.6	0.5	3.4	-0.1
CC1(C)CC2(CC(C)(C)N1)OC(=O)N1CCc3ccccc3C12C (stereo not drawn)	4.2*	1.6	0.8	-0.9	-0.7	0.1
Cc1ccc(/C=N/N2CCOCC2)s1	5.6*	-0.4	1.7	1.5	1.4	-0.9
COc1ccc(-c2ccc(SCC(=O)NC3CCCCC3)nn2)cc1	0.7	2.9	-0.7	0.2	2.1	-0.7
CCN1CCN(Cc2ccc(NC(=O)Nc3ccccc3OC)cc2)CC1	1.9	11.7*	4.9	1.2	4.6	0.0
CC1(C)CC2CC(C)(CN2C(=O)c2cc(-c3ccccc3)on2)C1 (stereo not drawn)	-0.6	0.3	-2.6	-0.2	-3.4	-1.0
CN(C(=O)CCCN1C(=O)c2cccc3cccc(c23)C1=O)c1ccccc1	0.5	-1.8	-1.3	0.8	2.0	-1.5
Cc1nc2nc(-c3ccccc3)nn2c(C)c1Cl	1.6	7.0	5.6*	1.9	5.1	0.9*
OC[C@H]1O[C@@H](c2nc(-c3cccc4ccccc34)no2)[C@H](O)[C@@H]1O	/	12.8*	0.9	1.2	1.5	-0.5
O=C(CCc1nnc(-c2ccc3c(c2)OCO3)o1)N1CCC(c2ccc(F)cc2)C1 (stereo not drawn)	5.0*	8.1	1.5	0.5	5.7	0.8
